Shown are actives, neighbours in structure and some others; about 1.4% of the full set was active somewhere.
BCLXL inh: inhibitors of human Bcl-xL, primary screen, biochemical, fluorescence polarization, HTS; inhibition, % at 10.9 µM; Bcl-2-like protein 1 (Homo sapiens), Q07817; GST-Bcl-xL / FITC-Bim BH3 peptide fluorescence polarization; 320,000 tested, 0.7% active;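 active = inhibition above the mean of all tested compounds plus 3 SD, cutoff set per campaign, cut at about 30% in these data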;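 also: 0% = DMSO wells and 100% = unlabeled Bim-BH3 peptide competitor; inhibitors lower millipolarization by displacing the labeled peptide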
EBV gp42 inh: Epstein-Barr virus gp42 inhibitors, primary screen, biochemical, uHTS, fluorescence polarization; Glycoprotein 42 (Epstein-Barr virus (strain AG876)), Q1HVG2; Fluorescence polarization binding assay, mP read-out; inhibition, % (tested at 21.74 µM); 220,000 tested, 0.42% active; AID 1085, 2008; in the data active = inhibition above about 50%
E coli Lon inh: inhibitors of E. coli Lon protease, primary screen, biochemical, fluorescence polarization | inhibition, % at 7.94 µM | purified E. coli Lon protease | 360,000 tested, 0.42% active | P0A9M0; in the data active = inhibition above about 13%, passing the limit was not always enough;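 also: 0% = enzyme with probe and DMSO and 100% = no enzyme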
MCL1-BIM inh: inhibitors of MCL1 binding to BIM-BH3, primary screen, biochemical, fluorescence polarization; inhibition, % at 10.9 µM; Induced myeloid leukemia cell differentiation protein Mcl-1 (Homo sapiens), Q07820; 320,000 tested, 0.68% active; GST-MCL1 / FITC-Bim-BH3 fluorescence polarization; AID 2057, 2009;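 active = inhibition above the mean inhibition of all tested compounds plus 3 SD, set per campaign, cut at about 40% in these data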;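 also: 0% = DMSO wells and 100% = unlabeled Bim-BH3 peptide control; higher means more loss of mP so more displacement of Bim peptide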
MEX-5 binding: MEX-5 zinc finger RNA-binding disruptors – biochemical, C. elegans, fluorescence polarization, MLPCN library, primary screen; MEX-5/FITC-TCR2 RNA binding; active compounds read low; AID 1832, 2009; 300,000 tested, 0.38% active; activity score (negative = inhibition of binding), % at 10 µM;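 active = inhibition past about -25% in most replicates, and total fluorescence under double the plate's negative control median, limit read from the data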;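 also: 0% = DMSO and -100% = 5 µM competing unlabeled TCR2 RNA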
GLD-1 RNA inh: GLD-1/TGE RNA complex disruptors, primary screen, biochemical, fluorescence polarization; Female germline-specific tumor suppressor gld-1 (Caenorhabditis elegans), Q17339; purified GLD-1 + fluorescein TGE RNA; inhibition, % at 5.96 µM; 320,000 tested, 0.44% active; AID 2280, 2010;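 active = percent inhibition above a per-plate cutoff, the plate mean of test compounds plus 3 SD, cut at about 30% in these data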;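 also: 0% = DMSO wells with GLD-1 and probe and 100% = wells lacking GLD-1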
Target sequence (Q17339 whole entry, looked up): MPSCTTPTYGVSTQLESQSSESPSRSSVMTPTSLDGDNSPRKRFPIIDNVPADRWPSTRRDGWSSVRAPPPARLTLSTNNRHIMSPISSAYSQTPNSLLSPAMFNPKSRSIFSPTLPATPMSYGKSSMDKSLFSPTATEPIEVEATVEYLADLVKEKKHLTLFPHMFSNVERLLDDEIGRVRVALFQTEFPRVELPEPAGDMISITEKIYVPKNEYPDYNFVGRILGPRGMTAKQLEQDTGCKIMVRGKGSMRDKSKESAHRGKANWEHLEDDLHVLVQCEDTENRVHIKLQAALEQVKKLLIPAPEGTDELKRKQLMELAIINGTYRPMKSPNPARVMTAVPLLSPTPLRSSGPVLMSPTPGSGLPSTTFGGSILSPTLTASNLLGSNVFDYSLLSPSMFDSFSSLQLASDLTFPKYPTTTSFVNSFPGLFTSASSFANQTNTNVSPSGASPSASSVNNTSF
Bcl-xL conf: Bcl-xL inhibitors blocking Bim BH3 binding, confirmation, counter-screen for MCL1 inhibitor project, biochemical, fluorescence polarization; AID 2166, 2009; 1,700 tested, 54% active; inhibition, % at 10.9 µM; GST-Bcl-xL / FITC-Bim BH3 peptide FP binding; shares compounds with MCL1-BIM inh;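 active = inhibition above a cutoff equal to the mean inhibition of all tested compounds plus 3 SD, cut at about 30% in these data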;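 also: 0% = DMSO wells and 100% = unlabeled Bim BH3 control peptide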
MCL1 inh confirm: inhibitors of MCL1 binding to BIM-BH3, confirmation, biochemical, fluorescence polarization, triplicate; shares compounds with MCL1-BIM inh; GST-MCL1 / FITC-Bim-BH3 fluorescence polarization; inhibition, % at 10.9 µM; 1,700 tested, 61% active;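 active = inhibition above the average of all tested compounds plus 3 SD, cut at about 40% in these data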;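 also: 0% = DMSO wells and 100% = unlabeled Bim-BH3 control peptide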
* = called active by the depositor; ? = inconclusive; · = no result shown.

SMILES	BCLXL inh	EBV gp42 inh	E coli Lon inh	MCL1-BIM inh	MEX-5 binding	GLD-1 RNA inh	Bcl-xL conf	MCL1 inh confirm
NC(=S)Nc1cc2ccccc2c2ccccc12	2	-2	10	9	0	6	·	·
CN1CC=C2C(C#N)=C(N)C(C#N)(C#N)C(CCc3ccccc3)C2C1 (centres undefined)	89*	29	33*	82*	·	49*	43*	65*
CC(C)C[C@H]1C(=O)N2CCC[C@H]2[C@]2(O)O[C@](NC(=O)[C@@H]3C=C4c5cccc6[nH]c(Br)c(c56)CC4N(C)C3)(C(C)C)C(=O)N12 (some centres undefined)	87*	16	28	111*	-4	95*	24	28
COc1ccccc1CNC(=O)C(=O)NCC1CCCN1S(=O)(=O)c1cccs1 (centres undefined)	2	·	0	3	1	-7	·	·
CCOC(=O)c1c(-n2c(C)cc(C=O)c2C)sc2c1CCCC2	-3	-13	10	-1	1	6	·	·
C/C(=N\NC(=O)c1cc(O)ccc1O)c1cccc(NC(=O)c2cccc(Cl)c2)c1	16	·	4	38	2	0	·	·
COc1cccc(C(=O)/C=C/Nc2cccc(O)c2)c1	86*	-14	13	94*	0	14	17	22
Nc1ccccc1N1CCN(C(=O)c2ccccc2)CC1	6	-11	3	108*	-1	-2	12	11
CCN(CC)c1ccc(/C=C/C(=O)C2C(=O)C=C(C)OC2=O)cc1 (centres undefined)	76*	-75	-244	79*	34	-102	79*	125*
O=c1ccc2c(-c3ccccc3)c3ccc(O)cc3oc-2c1	106*	·	·	110*	?	75*	119*	121*
O=C(/C=C/c1ccc(Br)o1)OCc1nc2ccsc2c(=O)[nH]1	27	·	-23	49*	1	12	37*	87*
O=C(NCC(=O)N(c1cccnc1)C(C(=O)NC1CCCCC1)c1ccccc1F)c1ccco1 (centres undefined)	3	·	-7	2	1	-4	·	·
COC(=O)CCC(=O)OC1(C)C(=O)C=C2C=C(C3CC3)N(C3CC3)C=C2C1=O (centres undefined)	22	16	6	29	-2	16	·	·
O=C(O)CSc1cc(NS(=O)(=O)c2ccc(Br)cc2)c2ccccc2c1O	21	·	11	42*	-71*	10	35*	79*
CCN(CC)S(=O)(=O)c1ccc(OC)c(NC(=O)Cc2cccs2)c1	7	42	1	40*	-2	-1	22	51*
CC1(C)Cc2c(C#N)c(N)sc(=S)c2CS1	57*	45	9	71*	-10	47*	71*	88*
O=C(OCC(=O)N1CCN(C(=O)c2ccco2)CC1)c1cc(-c2ccc(Cl)c(Cl)c2Cl)nc2ccccc12	-16	-14	-4	-67	1	-4	·	·
O=C(CSc1nnc(Cc2cc(=O)[nH]c(=O)[nH]2)n1-c1ccccc1)NCC1CCCO1 (centres undefined)	16	-6	9	13	-7	25	·	·
O=C(NCCNC(=O)c1ccc(-c2cc(Cl)ccc2Cl)o1)c1cnccn1	·	·	-1	·	·	·	·	·
CCn1c(SCC(=O)N/N=C/C=C\c2ccco2)nc2ccccc21	15	-3	-3	48*	1	-2	17	34
C=CCn1ccc2c([N+](=O)[O-])cccc2c1=O	0	2	6	5	1	-1	·	·
COC(=O)CCC(=O)OC1(C)C(=O)C=C2C=C(C3CC3)OC=C2C1=O (centres undefined)	54*	·	·	55*	-42*	67*	48*	70*
Cc1cccc(OCCC(=O)Nc2ccc(Cl)cc2F)c1	3	·	-6	1	0	-6	·	·
